Only some compounds are listed: those with a hit (about 2.4% of all), similar ones and a draw of the others.
Rango release inh: inhibitors of RanGTP-induced Rango-importin beta complex dissociation. Potency, µM (top dose mostly 46.1 µM), inactives show top-dose activity change, negative = inhibition. Biochemical FRET Rango-importin beta, RanGTP-induced dissociation. hit rate 0.071% among 340,000. O95149+P62826; note: % of control where 0% means no effect; nearly all actives have a fitted effect of over 45% in size
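Rango FRET biosensor (snurportin-1 IBB flanked by N-terminal EYFP and C-terminal CFP10) at 0.1 uM, with 0.25 uM importin beta in PBS, 1mM DTT, 0.02% Tween-20, 0.1% BSA. 0.6 uM Ran, 2mM GTP and 0.2 uM RCC1 were then added for 45 min at room temperature. Inhibition read as loss of FRET rise.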
TDP1 block: inhibitors of human tyrosyl-DNA phosphodiesterase TDP1; Q9NUW8; recombinant TDP1, AlphaScreen DNA substrate cleavage; Potency, µM (titrated, usually from 130 µM), inactives show at the top dose activity change, negative = inhibition, hits mostly inhibitors; hit rate 0.28% among 350,000; active = well fitted curve in the direction sought with a large enough effect; inconclusive = small, poorly fitted or top-dose-only effect, or another doubt; inactive = no such curve, though single readings can be large; an effect the other way counts as inactive or inconclusive; note: % is set by controls: 0 for no effect and ±100 for the full control effect; nearly all actives have a fitted effect of over 40% in size
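Here, a 5' biotin and 3' phosphotyrosine-FITC DNA oligonucleotide reports Tdp1 activity: intact substrate bridges AlphaScreen beads, while cleavage leaves a 3' phosphate and drops signal. All incubations at room temperature.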
TSG101-PTAP inh: blocks PTAP/TSG101 interaction to inhibit HIV-1 budding; Q99816; Fluorescence polarization, FITC-PTAP peptide / Tsg101 binding; Potency, µM (top dose mostly 115 µM), for the others: at the highest dose activity change, negative = inhibition, most hits filed as inhibitors; 340,000 tested, under 10 active; AID 493005; active = well fitted inhibition curve with a large enough effect in the main read-out, with a control signal flat, not every such curve was filed as active; inconclusive = small, poorly fitted or top-dose-only effect, or effect the other way, or a change in a side signal; inactive = no such curve, though single readings can be large or run the other way; note: % of control where 0% means no effect
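Fluorescence anisotropy tracks displacement of a FITC-tagged PTAP peptide (50 nM) from the Tsg101 binding domain (10 uM), following a 20 min room-temperature incubation at pH 7.5.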
ALOX12 inh: ALOX12 (human) lipoxygenase inhibition; P18054; purified 12hLO, xylenol orange hydroperoxide absorbance; Potency, µM (titrated, usually from 108 µM), for inactives: at the top dose activity change, negative = inhibition, hits mostly inhibitors; hit rate 1.1% among 580,000; AID 1671190; active = well fitted curve in the direction sought with a large enough effect; inconclusive = small, poorly fitted or top-dose-only effect, or another doubt; inactive = no such curve, though single readings can be large; an effect the other way counts as inactive or inconclusive; note: % is set by controls: 0 for no effect and ±100 for the full control effect
Target sequence (P18054 whole entry, looked up): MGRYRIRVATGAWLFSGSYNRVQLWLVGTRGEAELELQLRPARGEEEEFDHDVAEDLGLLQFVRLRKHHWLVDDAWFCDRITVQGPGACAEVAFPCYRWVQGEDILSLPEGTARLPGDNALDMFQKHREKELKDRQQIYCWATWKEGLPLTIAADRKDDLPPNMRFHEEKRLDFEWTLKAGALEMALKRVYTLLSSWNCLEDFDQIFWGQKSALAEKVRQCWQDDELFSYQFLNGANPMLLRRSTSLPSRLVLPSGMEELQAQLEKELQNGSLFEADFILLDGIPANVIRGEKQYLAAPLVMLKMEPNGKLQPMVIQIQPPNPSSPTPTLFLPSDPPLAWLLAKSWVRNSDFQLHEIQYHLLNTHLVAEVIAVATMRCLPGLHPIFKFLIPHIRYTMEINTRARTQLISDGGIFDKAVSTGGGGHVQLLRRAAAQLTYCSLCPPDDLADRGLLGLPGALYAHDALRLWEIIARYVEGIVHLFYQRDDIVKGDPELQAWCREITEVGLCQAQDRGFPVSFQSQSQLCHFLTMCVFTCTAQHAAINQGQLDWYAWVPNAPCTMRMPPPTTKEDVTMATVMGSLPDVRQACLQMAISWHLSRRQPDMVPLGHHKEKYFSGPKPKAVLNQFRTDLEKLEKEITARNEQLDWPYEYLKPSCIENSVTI
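Hydroperoxide product was detected by ferrous iron/xylenol orange as the 573 to 405 nm absorbance ratio. Arachidonic acid at 40 uM (final) was turned over for 30 min at room temperature by 150 nM human 12hLO, pH 7.0 Hepes buffer, after 15 min compound preincubation.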
Rango complex inh: inhibitors of Rango-importin beta complex formation. AID 540263. Q14974. Potency, µM (titrated, usually from 92.2 µM), without a hit: top-dose inhibition of complex formation. hit rate 0.031% among 340,000. Rango CFP/YFP FRET sensor + importin beta, 45 min;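 note: 0% = DMSO wells and 100% = buffer wells lacking importin beta; nearly all actives have a fitted effect of over 15% in size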
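FRET biosensor Rango (snurportin 1 IBB between N-terminal EYFP and C-terminal Cerulean), 50 nM in PBS/1 mM DTT/0.02% Tween-20/0.1% BSA, preincubated 5 min RT with compound; 0.125 microM importin beta added, 45 min RT, CFP/YFP FRET ratio read.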
ClpP mod: qHTS Assay for Activators of ClpP; purified B. subtilis ClpP, FRET peptide cleavage, 20 min; Potency, µM (top dose mostly 57.5 µM), inactives show top-dose activity change, negative = active; ATP-dependent Clp protease proteolytic subunit (Bacillus subtilis (strain 168)), P80244; hit rate 1.9% among 340,000; AID 651965, 2013; active = well fitted falling curve with a large enough effect; inconclusive = small, poorly fitted or top-dose-only effect; inactive = no such curve, though single readings can be large or run the other way; note: the source files actives as falling curves though it sought activators and does not explain the sign; nearly all actives have a fitted effect of over 65% in size
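FRET quenching reversal measured ClpP activation: 10 microg/mL B. subtilis ClpP at pH 8 with the FRET-FV decapeptide, read at 430 nm after 320 nm excitation. The 20-min minus 0-min signal was scaled between DMSO/no-enzyme wells and ADEP (5.8 microM final).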
* = called active by the depositor; ? = inconclusive; . = not tested or not shown; ! = repeats disagree; [ ] = dose if it differs, or a comment. Unless noted, calls come from the whole dose curve. Potency is the fitted concentration of half-maximal effect.

SMILES	Rango release inh	TDP1 block	TSG101-PTAP inh	ALOX12 inh	Rango complex inh	ClpP mod
Cc1ccc2cccc(SCC(=O)NCC#N)c2n1	15%	3%	-3%	-10%	8%	28µM*
COc1ccc(CN2CCC3(C2)NC(=O)c2ccccc2O3)cc1 (stereo not drawn)	.	.	.	-5%[176 µM]	.	.
CC(=O)c1c(C)oc2ccc(NS(=O)(=O)c3ccc(O)c(C(=O)O)c3)cc12	-11%	4%	-4%	16µM*	0%	-4%
CC(Oc1ccccc1)C(=O)N1CCC2(CC1)NC(=O)N(c1ccccc1Cl)N2 (stereo not drawn)	.	.	.	1.4µM*	.	.
COc1cc2nc(N3CCCC(O)C3)c(CNCc3ccccc3F)cc2c(OC)c1OC (stereo not drawn)	.	.	.	20%	.	.
COc1ccc(C(=O)N/N=C/c2cc3ccccc3[nH]c2=O)cc1	-25%	2%	-4%	-10%	?	28µM*
Cc1ccc(NC(=O)CCC2CCCCC2)c(NC(=O)c2ccco2)c1	.	.	.	3.5µM*	.	.
Cc1c(-c2ccccc2)[nH]n2c(=O)c3c(nc12)CCCC3	8%	3%	-5%	-9%	0%	25µM*
COC(=O)[C@H](CC(C)C)N(Cc1cn(CC2CCCCC2)nn1)S(=O)(=O)c1ccccc1Br	.	.	.	5.6µM*	.	.
CC(C)CNC(=O)COC(=O)c1cc(Cl)cc(Cl)c1N	0%	0%	-5%	0%[57.4 µM]	1%	16µM*
CC(C)(C)c1ccc(OCC(=O)Nc2ccc(-c3nc4cccnc4o3)cc2)cc1	43%	6%	-7%	37%	4%	13µM*
Cn1cnc(S(=O)(=O)N2CC[C@H]3C(=O)NCCCCCCN(Cc4ccncc4)[C@@H]3C2)c1	.	.	.	39%	.	.
COc1ccc(-c2nn(-c3ccccc3)cc2CO)cc1OC	15%	1%	-9%	31%	0%	11µM*
COc1cc(/C=N/n2c(-c3ccccc3)n[nH]c2=S)cc(OC)c1OC	0%	.	-2%	28µM*	2%	.
COCc1cc(C)nc(OCC(=O)N/N=C/c2cccc(OC)c2)c1C#N	-3%	4%	-7%	27%	1%	28µM*
Cc1ccc2c(n1)sc1c(-c3ccccc3)c(C#N)c(N)nc12	?	1%	-5%	-17%	?	35µM*
Cc1ccc(-c2cc(C(=O)Nc3nccs3)c3ccccc3n2)o1	?	-3%	-4%	1.4µM*	-8%	-10%
COc1ccc(-c2cc(-c3ccc4cn[nH]c4c3)cn3cncc23)cc1	.	.	.	8.9µM*	.	.
COc1ccc(CNCCC(c2ccc(F)cc2)c2ccc(OC)cc2)cc1 (stereo not drawn)	1%	3%	-1%	?	5%	28µM*
COc1ccc(-c2nc(NC(=O)c3nn(C(C)C)c(=O)c4ccccc34)sc2C)cc1	.	.	.	1%	.	.
CCOC(=O)c1cc(-c2ccc(/C=C3/C(=O)NC(=O)C(C#N)=C3C)o2)ccc1Cl	-13%	-8%	-14%	?	?	-3%
CCc1noc(-c2ccn3c(CNC(=O)COc4ccc(F)cc4)nnc3c2)n1	.	.	.	6%	.	.
CN(C)CCCN(Cc1cccc2ccccc12)Cc1cccc2ccccc12	.	.	.	5µM*	.	.
CCNc1nc(-c2ccc(NC(C)=O)cc2)cs1	.	.	.	28µM*	.	.
CCNC(=O)Cn1cnc2c(c(C)c(C)n2-c2ccc(Cl)cc2)c1=O	.	.	.	-76%	.	.
SMILES	Rango release inh	TDP1 block	TSG101-PTAP inh	ALOX12 inh	Rango complex inh	ClpP mod
O=C(O)CNS(=O)(=O)c1ccc2c(c1)CCCC2	4%	50µM*	0%	-3%	-2%	.
CCC(=O)N1Cc2ccccc2CC2(CCCN2Cc2ccccc2)C1 (stereo not drawn)	.	.	.	5%[6.33 µM]	.	.
CCc1cccc(NC(=O)c2ccc3c(c2)c(C)c(C)n3Cc2ccc(F)cc2)c1	.	0%	.	-17%	.	20µM*
CNC(=O)c1cc[nH]c1C1CCCN(C(=O)Cc2cccnc2)C1 (stereo not drawn)	.	.	.	32%	.	.
COc1cc(C)c(CN2CCC3(CC2)[C@H](O)C[C@@H]3OCCN)cc1C	.	.	.	30%	.	.
Cc1cc(C)c(C=Nc2cc([N+](=O)[O-])ccc2C)c(C)c1	.	.	.	31%	.	.
Cc1ccc(NC(=S)N/N=C2/CCCCc3ccccc32)cc1	-17%	.	-7%	32µM*	1%	-2%
CC(C)(C)c1ccc(-c2nc(C#N)c(NCc3cccnc3)o2)cc1	-1%	10%	-5%	0%	5%	32µM*
CCCCN(Cc1cc2cc(OC)ccc2[nH]c1=O)C(=O)c1ccco1	0%	0%	-4%	?	-2%	32µM*
CC(C)(C)n1nnnc1C(c1cc2cc3c(cc2[nH]c1=O)OCO3)N1CCN(c2ccccc2)CC1 (stereo not drawn)	-14%	2%	-5%	-21%	-3%	22µM*
O=C(O)Cn1cc(C(=S)N2CCCCC2)c2ccccc21	-2%	5%	-6%	40µM*	-1%	1%
CC(=O)N1CCC([C@@H]2CN(C3CCN(CC(C)C)CC3)C[C@H]2CO)CC1	.	.	.	104%	.	.
Cc1cc2nc3n(c(=O)c2n1CC(=O)Nc1ccc(Cl)cc1F)CCCC3	.	.	.	22µM*	.	.
COc1cccc(N2CC(C(=O)Nc3nnc(SCc4cccnc4)s3)CC2=O)c1 (stereo not drawn)	-5%	-3%	0%	2%	0%	13µM*
O=S1(=O)N=C(Oc2ccc(Cl)cc2)c2ccccc21	.	-2%	.	.	.	.
C[C@@H](NC(=O)[C@@H]1C[C@@H](NC(=O)c2cnccn2)CCN1C(=O)c1ccco1)C(N)=O	.	.	.	30%[176 µM]	.	.
CCN(CC)c1ccc(NS(=O)(=O)c2ccc3c(c2)CCCC3)cc1C(=O)O	.	.	.	7.9µM*	.	.
COc1cccc(OC)c1C(=O)N1CCN(c2ccccn2)CC1	6%	1%	-6%	-5%	-1%	-29%
COCC1CN(C(C)=O)CC12CCN(C(=O)NCc1ccc(F)cc1)CC2 (stereo not drawn)	.	.	.	8%	.	.
Cc1ccc2[nH]c3c(c2c1)CCC3=O	14%	-5%	0%	1%	1%	25µM*
